# High-throughput results deposited in PubChem by National Center for Advancing Translational Sciences (NCATS).
# PINK1 expr mod: changes PINK1 expression; AID 624263; PINK1 immunofluorescence, high-content cytometry, 24 h; hit rate 0.2% among 410,000; Potency, µM (doses to about 76.6 µM), for inactives: top-dose activation (PINK1 increase), actives largely listed as activators; active = well fitted activation curve with a large enough effect; inconclusive = small, poorly fitted or top-dose-only effect; cell line not stated here; also: % of control where 0% means no effect; nearly all actives have a fitted effect of over 65% in size
#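 Readout is PINK1 immunofluorescence, quantified alongside mitochondrial, cell and nuclear markers by laser-scanning microplate cytometry. Cells from a stable line were exposed to compound titrations (5 concentrations) for 24 hours, with CCCP controls.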
# Nrf2 inh: inhibitors of Nrf2 signaling | A549 ARE-Fluc reporter, luciferase luminescence, 18-24 h | Potency, µM (top dose mostly 46 µM), for the others: at the top dose activity change, negative = inhibition, hits mostly inhibitors | hit rate 2.1% among 360,000 | AID 504444; also: % is scaled to controls: 0 for no effect and ±100 for the full control effect; nearly all actives have a fitted effect of over 60% in size
#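 Quantitative HTS in A549 cells stably bearing an antioxidant response element-firefly luciferase construct. Inhibition of Nrf2-driven transcription was scored by luminescence after 18-24 h of compound exposure at 37 °C.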
# A549 tox: kills or reduces viability of A549 cells in Nrf2 counter-screen; hit rate 0.16% among 390,000; Potency, µM (highest dose often 46 µM), inactives show top-dose activity change, negative = cytotoxicity, hits mostly inhibitors; AID 504648; A549 ARE-Fluc cells, CellTiter-Fluor viability, 18-24 h; also: % is scaled to controls: 0 for no effect and ±100 for the full control effect
#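 A549 ARE-Fluc cells in 5% FBS OPTI-MEM, 5000 cells/well, rested 2 h then exposed to compounds in concentration-response for 18-24 h at 37 °C. Viability by CellTiter-Fluor fluorescence (Ex 405/Em 525) after 30 min; luciferase luminescence (BugLite, 15 min, RT) read afterwards.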
# Epigenetic derep: regulators of epigenetic silencing causing reporter derepression in mouse cells. murine LDR cells, GFP reporter derepression, 30 h. Potency, µM (titrated, usually from 53.9 µM), for the others: at the top dose GFP activation, usual class: activators. hit rate 0.2% among 280,000. AID 1865; also: % of control where 0% means no effect; nearly all actives have a fitted effect of over 60% in size
#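 Derepression of a silenced CMV-GFP reporter in murine LDR cells is scored by enumerating GFP-positive cells with a laser-scanning microplate cytometer after 30 hours of treatment at 37 C.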
# Nrf2 activator: Nrf2 pathway activation; hit rate 0.31% among 410,000; Potency, µM (series often up to 46.1 µM), inactives show at the top dose activation, most hits filed as activators; AREc32 ARE-luciferase reporter (MCF7-derived line), luminescence, 24 h; AID 624171; also: % of control where 0% means no effect; nearly all actives have a fitted effect of over 65% in size
#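 For detection, Steady-Glo was added and plates sat 30 min at RT; before that, AREc32_Fluc cells grown overnight in OPTI-MEM/5% FBS had been treated with 23 nL compound for 24 hr at 37 deg C.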
# * marks the source's active call; other numbers are inactive results; u = inconclusive; x = no result shown; [ ] = dose if it differs, or a comment. Most compounds without a hit are left out; they make up all but 2.4% or so of the library. Unless noted, calls follow the shape of the dose curve; as a rule, active = well fitted curve in the direction sought with a large enough effect; inconclusive = small, poorly fitted or top-dose-only effect, or another doubt; inactive = no such curve, though single readings can be large; an effect the other way counts as inactive or inconclusive. Potency is read from the fitted curve at half-maximal effect.
SMILES,PINK1 expr mod,Nrf2 inh,A549 tox,Epigenetic derep,Nrf2 activator
CCN(CC)c1ccc2cc(-c3nc(-c4cccs4)no3)c(=O)oc2c1,24%,u,16%,7.1µM*,8%
COc1ccc(C2Nc3ccccc3C(=O)N2Cc2ccccc2)cc1COc1ccc(NC(=O)c2ccccc2)cc1 (configuration not stated),x,-9%,-2%,x,x
CCN(CC)c1ccc(NC(=O)C2CCCN(S(=O)(=O)c3cnc[nH]3)C2)c(C)c1 (configuration not stated),2%,23µM*,1%,3%,-1%
COc1ccc(-c2nnc(N3CCCCC3)c3ccccc23)cc1,5%,x,2%,0%,0%
COc1ccc(C)cc1-n1nnnc1SCc1cc(=O)n2cc(C)ccc2n1,-1%,13µM*,-21%,1%,0%
O=C(N/N=C/c1ccc[nH]1)c1ccc(COc2cccc3cccnc23)cc1,u,u,7.3µM*,1%,0%
COc1ccc(-c2nnc(SCC(=O)NCc3ccccc3)nc2-c2ccc(OC)c(OC)c2)cc1OC,6%,x,-30%,-1%,0%
O=C(c1ccc(-n2c(=O)c(=O)[nH]c3ccccc32)cc1)N1CCCN(Cc2ccccc2)CC1,x,x,x,-2%,x
CCc1ccc2ncc(S(=O)(=O)c3ccc(C)c(C)c3)c(N3CCCC3)c2c1,u,23µM*,-11%,0%,6%
O=C(Nc1ccc2oc(-c3ccc4ccccc4c3)nc2c1)c1cccc(Cl)c1Cl,4%,18%,2%,1%,0%
Cc1nn(-c2ccccc2)c(C)c1C(=O)OCC(=O)c1c(N)n(CC(C)C)c(=O)n(C)c1=O,5%,5.8µM*,u,1%,-1%
C=CCC[C@H](Cc1ccc(F)cc1)C(=O)OC[C@@H](NC(=O)[C@@H](CC=C)CC(=O)N(CCO)Cc1ccccc1)C(C)(C)C,12%,3.3µM*,6.5µM*,x,-5%
COc1ccccc1CNS(=O)(=O)c1ccc2c(c1)CC(C)N2C(=O)C1CCC1 (configuration not stated),3%,18µM*,-14%,-1%,3%
CC(C)Cc1nc2cc(NS(=O)(=O)N(C)C)cc(C(=O)N3CCOc4ccccc4C3)c2n1C,0%,x,x,x,x
COc1ccc(OC)c(-n2nnnc2SCC(=O)Nc2ccc3c(c2)OCCO3)c1,x,-15%,-12%,-3%,0%
CCC(NC(=O)c1cc(COc2ccc(F)cc2Cl)on1)c1ccncc1 (configuration not stated),-1%,16µM*,u,x,0%
O=C(N/N=C/c1ccc([N+](=O)[O-])s1)c1ccncc1,1%,u,-10%,-2%,u
Cc1csc(CN(C)C(=O)c2sc3ncnc(NCC4CCCO4)c3c2C)n1 (configuration not stated),-1%,x,x,x,x
O=C1NC(=S)S/C1=C\c1cc2ccccc2nc1N1CCCCC1,u,21µM*,-28%,1%,-1%
O=C(CN1CCN(S(=O)(=O)c2ccc(Br)cc2)CC1)N/N=C/c1cc([N+](=O)[O-])ccc1Cl,0%,0%,1%,0%,13µM*
COc1ccc(CN2CCOc3ccc(CN4CCC(Oc5cccnc5)CC4)cc3C2)cc1C,0%,x,x,x,x
CC(C)(C)C(=O)Nc1ccc2c(c1)C(=O)C(=O)c1ccccc1-2,-1%,21µM*,u,x,x
Fc1ccc(COc2cccc(CNCc3ccncc3)c2)cc1,-1%,15µM*,-1%,0%,3%
COc1cccc(CNc2nc3ccc(C)cc3n3cnnc23)c1,40µM*,-8%,-5%,u,0%
O=C(OCc1c(-c2ccccc2)ncc2ccccc12)c1ccc(Br)cc1,0%,15µM*,-6%,x,0%
SMILES,PINK1 expr mod,Nrf2 inh,A549 tox,Epigenetic derep,Nrf2 activator
CCCCCN1C(C(=O)c2ccccc2)=C(NC(C)=O)c2ccccc2S1(=O)=O,5%,u,u,0%,1%
O=C(Nc1ccc(O)cc1)c1cc2ccccc2c(=O)s1,1%,14%,-7%,1%,7%
Cc1cc(Nc2sc(C(=O)c3ccc(F)cc3)c(N)c2C(=O)Nc2ccc(F)cc2)ccc1Cl,u,x,16µM*,-1%,-2%
CCOC(=O)N1CCC(N2C(=O)c3ccccc3C2Nc2ccccc2C)CC1 (configuration not stated),-1%,12%,-2%,0%,4%
CC(=O)c1ccc(F)c(-c2cc(C)cc3c2OC(CNC(=O)c2ccnn2C)C3)c1 (configuration not stated),-1%,x,x,x,x
CCN(CC)c1ccc(NC2CC(=O)N(CCc3ccc(OC)cc3)C2=O)cc1 (configuration not stated),2.2µM*,6%,-5%,3.5µM*,0%
Cn1ncc2c(N3CCN(c4ccccc4Cl)CC3)ncnc21,1%,x,16%,5%,2%
CCC(C)NC(=O)Cn1c(=O)n(Cc2ccc(C(=O)NCc3ccc(C)cc3)cc2)c(=O)c2ccccc21 (configuration not stated),-1%,u,-17%,5%,0%
COc1cccc(NC(=O)COC(=O)c2c3c(nc4ccccc24)CCC(C)C3)c1 (configuration not stated),u,16µM*,u,-2%,-3%
COc1cc(OC)c(NC(=S)Nc2cc(Cl)cc(Cl)c2)cc1Cl,u,21µM*,0%,0%,2%
COc1cc(C)c(CN2CCOc3ccc(C(O)c4cccnc4)cc3C2)cc1C (configuration not stated),0%,x,x,x,x
CS(=O)(=O)N(Cc1ccc(Cl)cc1)c1ccc(C(=O)Nc2cccnc2)cc1,40%[38.3 µM],16µM*,-19%,0%,0%
COc1ccccc1CC(=O)Nc1ccc2nc(Nc3cccc(C(F)(F)F)c3)cc(C)c2c1,1%,u,-12%,-1%,3%
CC(=O)Nc1cccc(C(=O)/C=C/c2ccc(C)cc2)c1,-2%,-21%,-1%,u,1%
COC(=O)c1c(NC(=O)c2cc3ccccc3c(=O)o2)sc2c1CCCC2,-1%,13%,-4%,1%,13µM*
COc1ccc(Cl)cc1NC(=O)CCCn1c(=O)c2cccn2c2cccnc21,0%,16µM*,-1%,3%,3%
COc1ccc(OC)c(NC(=O)C(OC(=O)CNC(=O)c2ccccc2)c2ccccc2)c1 (configuration not stated),x,-2%,-6%,x,x
CN1C[C@@H]2C(c3ccccc3)C3(c4ccc(C#N)cc4)CC2(C3)[C@H]1c1ccccc1 (some centres not stated),-2%,-1%,2%,0%,4%
CC(=O)c1cccc(NS(=O)(=O)c2cccc(C(=O)O)c2)c1,x,x,x,6%,x
COc1cccc(CNC(=O)CSc2c3c(nc4ccc(Cl)cc24)CCCC3)c1OC,2%,u,-20%,-1%,13µM*
COc1ccc(C(CC(=O)NCc2ccco2)c2ccc(F)cc2)cc1 (configuration not stated),x,1%,-18%,-1%,-1%
COc1cccc(NC(=O)C2CCC(CNS(=O)(=O)c3ccc4c(c3)CC(C)N4C(C)=O)CC2)c1 (configuration not stated),-1%,21µM*,0%,-2%,6%
